p53ts 32C tox = cytotoxicity in p53ts cells at permissive temperature; H1299-p53A138V at 32C, ATP luminescence viability, 24 h; Potency, µM (series often up to 46.1 µM), hits mostly cytotoxic; actives 0.93% (n = 130,000); further: nearly all actives have a fitted effect of over 55% in size
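ATP-content luminescence (ATPlite) read-out after 24 h compound exposure at 32C in H1299-p53A138V cells (600/well). Tested up to 46 uM. Normalized to DMSO (0%) and 100 uM tamoxifen (100% killing); Hill-fit AC50.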
p53ts 39C kill = cytotoxicity in p53ts cells at nonpermissive temperature; H1299-p53A138V viability at 39C, ATP luminescence, 24 h; Potency, µM (series often up to 46.1 µM), actives largely listed as cytotoxic; actives 1.5% (n = 130,000); further: nearly all actives have a fitted effect of over 55% in size
Luciferase inh = blocks Photinus pyralis firefly luciferase activity | P08659 | purified firefly luciferase, luminescence, 8 min | Potency, µM (top dose mostly 57.1 µM), hits mostly inhibitors | actives 2.2% (n = 72,000) | AID 411; further: nearly all actives have a fitted effect of over 40% in size
Target sequence (P08659 whole entry, looked up): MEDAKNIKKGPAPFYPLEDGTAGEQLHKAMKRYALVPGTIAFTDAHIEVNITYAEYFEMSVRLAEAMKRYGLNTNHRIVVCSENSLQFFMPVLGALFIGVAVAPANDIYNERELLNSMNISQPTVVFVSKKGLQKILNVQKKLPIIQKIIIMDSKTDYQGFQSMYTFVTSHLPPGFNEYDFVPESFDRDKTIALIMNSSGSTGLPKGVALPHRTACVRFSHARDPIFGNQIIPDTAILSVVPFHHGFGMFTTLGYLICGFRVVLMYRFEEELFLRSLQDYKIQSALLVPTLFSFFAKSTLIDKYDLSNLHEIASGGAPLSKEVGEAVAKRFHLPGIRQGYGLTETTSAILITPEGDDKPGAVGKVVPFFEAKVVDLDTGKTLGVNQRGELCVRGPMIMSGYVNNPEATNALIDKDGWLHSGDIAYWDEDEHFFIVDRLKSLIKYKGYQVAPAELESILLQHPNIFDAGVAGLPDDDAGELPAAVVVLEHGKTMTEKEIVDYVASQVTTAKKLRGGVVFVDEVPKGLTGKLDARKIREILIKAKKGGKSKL
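Firefly luciferase (PKLight detection mix) with 10 uM ATP in pH 7.2 imidazole buffer (KCl, MgCl2, Tween 20, BSA). Compounds tested across a concentration series (qHTS). Luminescence read after 8 min at ambient temperature.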
Large screens that a line does not name were inactive. Only some compounds are listed: those with a hit (about 2.6% of all), similar ones and a draw of the others. The call rests on the fitted dose curve; in most records, active means well fitted curve in the direction sought with a large enough effect; inconclusive means small, poorly fitted or top-dose-only effect, or another doubt; inactive means no such curve, though single readings can be large; an effect the other way counts as inactive or inconclusive.

O=C(Nc1ccccc1)c1cn(-c2ccccc2)nc1-c1ccccc1	none (no result: Luciferase inh)
O=C(O)c1cc(-c2ccc(-c3ccc(-c4cc(C(=O)O)c5cc(Cl)ccc5n4)cc3)cc2)nc2ccc(Cl)cc12	none
O=C(Cc1ccccc1)Nc1ccc(NC(=O)c2ccco2)nc1	none
Cc1ccc(C)c(CN2CCC(CNC(=O)c3cc4ccc5cccnc5c4[nH]3)CC2)c1	none (no result: Luciferase inh)
N#Cc1cccc(NC(=O)Nc2cccs2)c1	none
Cc1ccc(/C=N/c2sc3c(c2C#N)CCC3)s1	p53ts 32C tox inconclusive, p53ts 39C kill inconclusive, Luciferase inh 1.6µM
COc1ccc(-c2cc(C(=O)N3CCCc4ccccc43)no2)cc1	p53ts 32C tox inconclusive, p53ts 39C kill inconclusive, Luciferase inh 16µM
c1ccc2c(c1)Cn1nnnc1-2	none
COCc1cc(=O)n2c(-c3ccc(C)cc3)n[nH]c2n1	p53ts 32C tox 10µM, p53ts 39C kill 10µM, Luciferase inh 13µM
CCCn1c(C)nc2c(NCCCN(CCO)CCO)nc(C)nc21	none (no result: Luciferase inh)
Cn1nnnc1SCCNCc1ccccc1OCc1ccc(Cl)cc1Cl	p53ts 39C kill inconclusive (no result: Luciferase inh)
Cc1cc(NC(=O)C(C)C)ncc1NC(=O)c1cccc(F)c1	none
CCn1c2ccccc2c2cc(NC(=O)COc3cc(C)ccc3C)ccc21	none (no result: Luciferase inh)
CCOC(=O)C(/C(N)=N/C(=O)Nc1ccccc1)=C(\C)O	Luciferase inh 13µM
Cc1cc2nc(-c3cccc(NC(=O)C(C)C)c3C)oc2cc1C	p53ts 32C tox inconclusive, p53ts 39C kill 0.13µM (no result: Luciferase inh)
COc1cc2c(=O)c(C(=O)c3ccc(C)c(C)c3)cn(Cc3ccccc3F)c2cc1OC	none (no result: Luciferase inh)
COC(=O)c1ccc(-c2cc(C(=O)O)c3cc4c(cc3n2)OCCO4)cc1	p53ts 32C tox inconclusive, p53ts 39C kill inconclusive, Luciferase inh 3.2µM
Cc1ccccc1S(=O)(=O)Cc1ccc(C(=O)N2CCN(c3cccc(Cl)c3)CC2)o1	p53ts 39C kill inconclusive (no result: Luciferase inh)
Cc1cc(C)c2sc(N3CCN(C(=O)c4ccc(N(C)C)cc4)CC3)nc2c1	none (no result: Luciferase inh)
CC1CCc2c(sc3nnn(CC(=O)Nc4ccccc4Cl)c(=O)c23)C1 (centres undefined)	none (no result: Luciferase inh)
COCc1cc(C)nc2sc3c(c12)NC(c1ccccc1C(=O)O)N(c1cccc(C(F)(F)F)c1)C3=O (centres undefined)	none (no result: Luciferase inh)
CCOC(=O)C1CCN(C(c2ccc(OCC)cc2)c2c(O)cc(C)n(CCOC)c2=O)CC1 (centres undefined)	none (no result: Luciferase inh)
c1ccc(OCCSc2nnnn2-c2ccccc2)cc1	Luciferase inh inconclusive
CCOc1cc(C(=O)Nc2cc(C)on2)cc(OCC)c1OCC	none
COC(=O)c1ccc(N2C(=O)CC(SCCN)C2=O)cc1 (centres undefined)	none (no result: Luciferase inh)
COc1ccc2c(c1)sc1ncc(C(=O)NCc3cccc(C)c3)c(=O)n12	none (no result: Luciferase inh)
Cc1cc(C)cc(Oc2ccc(-c3nnc(-c4ccccc4)o3)cc2[N+](=O)[O-])c1	none (no result: p53ts 32C tox, Luciferase inh)
COc1cc2nc(Nc3cccc(F)c3)nc(N)c2cc1OC	p53ts 39C kill inconclusive (no result: Luciferase inh)
COc1ccccc1C(=O)Nc1nc2ccc(S(C)(=O)=O)cc2s1	none
COc1cc2cc3c4c(cc(OC)c(OC)c4c2cc1OC)CCN3C	p53ts 32C tox 32µM, p53ts 39C kill 32µM
N#Cc1c(/N=C/c2ccco2)sc2c1CCC2	p53ts 32C tox inconclusive, Luciferase inh 2.5µM
Cn1c(=O)c2cc(S(=O)(=O)N3CCOCC3)ccc2n(C)c1=O	none
CN(C)c1ccc(NC(=O)CCCc2ccccc2)cc1	Luciferase inh 25µM
CCn1c(C(=O)Nc2ccc(C)cc2C)cc2sc(Cl)cc21	none (no result: Luciferase inh)
COc1ccc(C2CC(=O)Nc3c2c(C)nn3-c2nncc(-c3ccc(C)cc3)n2)c(OC)c1OC (centres undefined)	none (no result: Luciferase inh)
COc1ccc2sc(NC(=O)CC(C)C)nc2c1	p53ts 39C kill inconclusive, Luciferase inh 25µM
Cc1nc2ccccc2c2oc(C(=O)N3CCc4ccccc4C3)cc12	p53ts 32C tox inconclusive, p53ts 39C kill 20µM
O=C(Nc1nc(-c2nc3ccccc3s2)cs1)C1CC1	p53ts 32C tox inconclusive, p53ts 39C kill inconclusive, Luciferase inh 5µM
CC(C)(C)c1ccc(C(=O)Nc2cnccn2)cc1	p53ts 32C tox 5µM, p53ts 39C kill 5µM, Luciferase inh 4µM
CN(C)/C=N/c1cnc(C(=O)c2ccc(Cl)cc2)n1C	Luciferase inh 12.6µM
CCCn1cnc2cc(NCc3cccc(OC)c3O)ccc21	Luciferase inh 16µM
O=c1c2ccccc2nc(-c2ccc(Cl)cc2)n1CCCCOc1ccc(F)cc1	none (no result: Luciferase inh)
Cc1cc(OCCCn2c(CCNC(=O)C3CCCCC3)nc3ccccc32)ccc1Cl	p53ts 32C tox inconclusive, p53ts 39C kill 13µM (no result: Luciferase inh)
O=C(c1ccc2c(c1)N(Cc1ccccc1F)C(=O)c1ccccc1S2(=O)=O)N1CCN(c2ccccn2)CC1	none (no result: Luciferase inh)

Compound activity: PubChem BioAssay, National Center for Advancing Translational Sciences (NCATS)
